The record followed here is PubChem BioAssay (NCATS).

Inconclusive results are not listed. Active and inactive are the calls of the source. Calls come from the whole dose curve; as a rule, active = well fitted curve in the direction sought with a large enough effect; inconclusive = small, poorly fitted or top-dose-only effect, or another doubt; inactive = no such curve, though single readings can be large; an effect the other way counts as inactive or inconclusive.

Test [1] is described as follows: Primary qHTS for inhibitors of nuclear receptor binding SET domain protein 2 (NSD2) in an isogenic RCH-ACV NSD2 p.E1099K mutant (9B) (AID 1645876). Note: nearly all actives have a fitted effect of over 70% in size. Note: potency is the fitted concentration of half-maximal effect. For orientation: qHTS replaces the single test concentration by a dilution series.
For test [2], the target named is N-terminal Xaa-Pro-Lys N-methyltransferase 1 (Homo sapiens) (UniProt Q9BV86). Nature of the test: Confirmatory qHTS for Inhibitors of N-terminal methyltransferase 1 (NTMT1): MTaseGlo Assay (AID 1645874). Note: potency is the fitted concentration of half-maximal effect; nearly all actives have a fitted effect of over 65% in size. The essentials:
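MTase-Glo luminescence measured SAH formed by 125 nM NTMT1 from 100 uM SAM and 1 uM SPKRIA peptide over 30 min at room temperature, following 15 min compound preincubation. Percent inhibition against no-enzyme and DMSO controls gave 4-parameter Hill fits.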

Test [3] deals with Rap guanine nucleotide exchange factor 3 (Homo sapiens) (UniProt O95398). Nature of the test: Confirmatory qHTS for agonist of cAMP-regulated guanine nucleotide exchange factor 3 (EPAC1) (AID 1645881).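 Note: EPAC1 catalysed release of BODIPY-GDP from Rap1B seen as fluorescence loss; 100% = effect of cAMP agonist control; nearly all actives have a fitted effect of over 75% in size.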
Rap guanine nucleotide exchange factor 3 (Homo sapiens), sequence (O95398 whole entry, looked up): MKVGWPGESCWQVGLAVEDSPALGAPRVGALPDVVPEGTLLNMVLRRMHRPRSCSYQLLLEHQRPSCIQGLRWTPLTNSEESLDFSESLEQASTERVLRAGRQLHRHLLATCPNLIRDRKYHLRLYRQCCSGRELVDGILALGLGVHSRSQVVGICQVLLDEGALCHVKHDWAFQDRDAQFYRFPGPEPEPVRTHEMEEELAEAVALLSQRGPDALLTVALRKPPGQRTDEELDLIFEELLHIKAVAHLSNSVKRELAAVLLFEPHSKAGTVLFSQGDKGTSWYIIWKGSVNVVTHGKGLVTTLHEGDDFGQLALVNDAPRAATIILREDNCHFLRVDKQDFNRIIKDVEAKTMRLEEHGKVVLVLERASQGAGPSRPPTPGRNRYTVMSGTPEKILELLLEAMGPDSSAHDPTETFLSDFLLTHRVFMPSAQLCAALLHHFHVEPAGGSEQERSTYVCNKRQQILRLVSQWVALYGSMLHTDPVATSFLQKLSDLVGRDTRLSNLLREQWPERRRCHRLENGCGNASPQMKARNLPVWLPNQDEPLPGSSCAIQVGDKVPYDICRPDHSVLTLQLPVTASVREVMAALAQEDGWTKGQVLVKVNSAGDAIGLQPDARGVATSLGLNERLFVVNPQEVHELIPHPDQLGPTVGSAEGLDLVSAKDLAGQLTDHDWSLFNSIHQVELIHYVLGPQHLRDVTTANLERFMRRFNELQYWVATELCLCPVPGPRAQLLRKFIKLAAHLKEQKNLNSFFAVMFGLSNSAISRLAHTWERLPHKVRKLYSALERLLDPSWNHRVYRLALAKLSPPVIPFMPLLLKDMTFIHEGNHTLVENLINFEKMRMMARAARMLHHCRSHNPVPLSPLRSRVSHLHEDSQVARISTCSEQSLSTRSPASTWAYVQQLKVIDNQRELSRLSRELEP
Test [4] has as its target Rap guanine nucleotide exchange factor 4 (Homo sapiens) (UniProt Q8WZA2). Nature of the test: Confirmatory qHTS for agonist of cAMP-regulated guanine nucleotide exchange factor 4 (EPAC2) (AID 1645884).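 Note: nucleotide exchange releases bodipy-GDP from Rap1 and this lowers its fluorescence; % is set by controls: 0 for no effect and ±100 for the full control effect; nearly all actives have a fitted effect of over 65% in size.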
The target is the same in test [5]. The experiment in a line: Confirmatory qHTS for antagonist of cAMP-regulated guanine nucleotide exchange factor 4 (EPAC2) (AID 1645885). Note: % is set by controls: 0 for no effect and ±100 for the full control effect; nearly all actives have a fitted effect of over 25% in size.
Test [6] concerns the target Rap guanine nucleotide exchange factor 3 (Homo sapiens) (UniProt O95398). The experiment in a line: Counterscreen qHTS for antagonist of cAMP-regulated guanine nucleotide exchange factor 3 (EPAC1) (AID 1645888).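 Note: fluorescence loss as bound BODIPY-GDP is released from Rap1B; % of control where 0% means no effect.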 The essentials:
(§1)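 Rap1B-BODIPY-GDP 250 nM + GDP 50 uM; cpds 7-pt, final 9.74 nM–152 uM (activator mode) or from 7.32 nM upwards (inhibitor mode); RT; FI 480/540 nm at 5 and 30 min, then ± cAMP, reread.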
On the technique in general: The purpose of a counterscreen is to sort out artefacts and off-target activity.

Test [7] shares this target. Nature of the test: Counterscreen qHTS for agonist of cAMP-regulated guanine nucleotide exchange factor 3 (EPAC1) (AID 1645889). Note: % of control where 0% means no effect; nearly all actives have a fitted effect of over 40% in size. The essentials:
as §1

Test [8] in a line: Primary qHTS for inhibitors of nuclear receptor binding SET domain protein 2 (NSD2) in an RCH-ACV wild type WT cells (2C) (AID 1645877). Note: potency is the fitted concentration of half-maximal effect; nearly all actives have a fitted effect of over 70% in size.
Test [9] concerns the target Catechol O-methyltransferase (Homo sapiens) (UniProt P21964). The experiment in a line: Confirmatory Screen for Target Class Profiling of Small Molecule Inhibitors of Methyltransferases (AID 1745852). For activity change, negative = inhibition: % is set by controls: 0 for no effect and ±100 for the full control effect. To be noted: MTase-Glo luminescence, SAH detection, recombinant enzyme; measured here: COMT max response; stronger effect = lower value.
Test [10] concerns the target Guanidinoacetate N-methyltransferase (Homo sapiens) (UniProt Q14353). The test is described as above. As to conditions: MTase-Glo luminescence, SAH detection, recombinant enzyme; activity change, negative = inhibition: at 57.3 µM (top of the series) unless noted.
Test [11] has as its target Nicotinamide N-methyltransferase (Homo sapiens) (UniProt P40261). Described as above. As to conditions: MTase-Glo luminescence, SAH detection, recombinant enzyme; measured here: NNMT max response; stronger effect = lower value.
The target of test [12] is Phenylethanolamine N-methyltransferase (Homo sapiens) (UniProt P11086). The test is described as above. As to conditions: MTase-Glo luminescence, SAH detection, recombinant enzyme; measured here: PNMT max response; stronger effect = lower value.
Phenylethanolamine N-methyltransferase (Homo sapiens), sequence (P11086 whole entry, looked up): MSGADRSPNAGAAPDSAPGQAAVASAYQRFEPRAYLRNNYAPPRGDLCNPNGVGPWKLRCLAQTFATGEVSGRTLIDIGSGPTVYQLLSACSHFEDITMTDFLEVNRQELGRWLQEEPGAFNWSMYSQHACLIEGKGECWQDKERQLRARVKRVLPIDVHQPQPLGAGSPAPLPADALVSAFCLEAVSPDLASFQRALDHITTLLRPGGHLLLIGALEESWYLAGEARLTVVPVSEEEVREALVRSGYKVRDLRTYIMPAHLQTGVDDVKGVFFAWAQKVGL

Rap guanine nucleotide exchange factor 4 (Homo sapiens), sequence (Q8WZA2 whole entry, looked up): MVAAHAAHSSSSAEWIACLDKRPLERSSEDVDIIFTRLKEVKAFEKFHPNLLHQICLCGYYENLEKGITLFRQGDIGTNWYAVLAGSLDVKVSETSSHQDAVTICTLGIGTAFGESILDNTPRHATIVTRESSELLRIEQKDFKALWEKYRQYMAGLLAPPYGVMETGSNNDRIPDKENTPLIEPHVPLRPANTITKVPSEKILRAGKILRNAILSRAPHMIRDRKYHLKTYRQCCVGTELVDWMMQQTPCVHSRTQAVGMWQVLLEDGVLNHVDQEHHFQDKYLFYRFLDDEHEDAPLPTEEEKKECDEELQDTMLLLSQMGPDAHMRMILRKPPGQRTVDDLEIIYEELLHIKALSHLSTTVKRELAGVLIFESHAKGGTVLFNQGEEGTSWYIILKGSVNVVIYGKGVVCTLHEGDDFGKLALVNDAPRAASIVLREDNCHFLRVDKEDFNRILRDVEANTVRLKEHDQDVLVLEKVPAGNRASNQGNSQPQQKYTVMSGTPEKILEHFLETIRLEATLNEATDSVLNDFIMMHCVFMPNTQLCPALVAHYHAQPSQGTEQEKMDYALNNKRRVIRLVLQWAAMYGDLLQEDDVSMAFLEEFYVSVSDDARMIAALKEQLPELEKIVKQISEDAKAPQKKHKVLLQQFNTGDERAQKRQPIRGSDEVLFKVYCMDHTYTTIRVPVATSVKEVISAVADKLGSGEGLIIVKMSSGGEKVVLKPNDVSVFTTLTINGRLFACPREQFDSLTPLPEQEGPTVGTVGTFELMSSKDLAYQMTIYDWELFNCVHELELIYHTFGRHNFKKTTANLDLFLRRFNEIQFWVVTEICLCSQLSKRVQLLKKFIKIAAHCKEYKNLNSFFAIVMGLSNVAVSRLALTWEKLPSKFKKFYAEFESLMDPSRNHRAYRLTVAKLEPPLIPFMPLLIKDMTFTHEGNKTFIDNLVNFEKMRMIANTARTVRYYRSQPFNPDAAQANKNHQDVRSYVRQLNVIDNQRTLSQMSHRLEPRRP
N-terminal Xaa-Pro-Lys N-methyltransferase 1 (Homo sapiens), sequence (Q9BV86 whole entry, looked up): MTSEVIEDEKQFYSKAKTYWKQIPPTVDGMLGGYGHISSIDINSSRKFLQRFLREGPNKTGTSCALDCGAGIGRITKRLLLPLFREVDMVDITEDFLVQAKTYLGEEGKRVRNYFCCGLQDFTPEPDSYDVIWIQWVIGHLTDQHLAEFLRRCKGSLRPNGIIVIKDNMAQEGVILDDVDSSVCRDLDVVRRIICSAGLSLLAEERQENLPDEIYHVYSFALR
Nicotinamide N-methyltransferase (Homo sapiens), sequence (P40261 whole entry, looked up): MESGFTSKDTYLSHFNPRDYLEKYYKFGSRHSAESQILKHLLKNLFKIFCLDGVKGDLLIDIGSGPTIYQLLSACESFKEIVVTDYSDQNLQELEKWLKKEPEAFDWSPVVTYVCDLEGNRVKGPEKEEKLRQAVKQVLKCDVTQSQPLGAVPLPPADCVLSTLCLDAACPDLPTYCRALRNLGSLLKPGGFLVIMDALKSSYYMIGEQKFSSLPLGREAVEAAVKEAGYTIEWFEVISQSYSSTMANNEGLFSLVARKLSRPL
Catechol O-methyltransferase (Homo sapiens), sequence (P21964 whole entry, looked up): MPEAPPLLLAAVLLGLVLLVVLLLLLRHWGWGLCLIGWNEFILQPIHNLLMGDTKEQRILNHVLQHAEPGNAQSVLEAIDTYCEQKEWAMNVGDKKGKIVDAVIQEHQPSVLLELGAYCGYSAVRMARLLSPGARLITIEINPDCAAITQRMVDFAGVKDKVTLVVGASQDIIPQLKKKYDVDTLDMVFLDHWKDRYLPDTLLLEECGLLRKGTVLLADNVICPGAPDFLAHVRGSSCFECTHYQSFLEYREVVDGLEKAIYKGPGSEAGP

On to `O=C1NC(=O)/C(=C\c2ccc(-c3ccc(F)cc3O)o2)S1`, for which the Potency in test [1] is 13 µM (active).
Regarding `Cc1cccc(C(=O)Nc2sc3c(c2C(=O)O)CCCC3)c1`, the Potency in test [2] is 35.5 µM (active). For the same molecule, the Potency result in test [3], in [4], in test [5], in [6] and in [7] was “inactive” each time.
Regarding `COc1ccccc1-c1nc(SCC(=O)Nc2ccc(C)c(C)c2)n[nH]1`, the Potency entry in test [1] is “inactive”.
Take `CCN1CCN(c2ccc(Nc3ccc(-c4ccc(C(N)=O)cc4)n4ncnc34)cc2)CC1`: the Potency was 9.2 µM (active) in [1] and 7.31 µM (active) in test [8]. Besides, the activity in test [9] is -0.444%; in [11] it was -65.3%; in [12] it was -8.41%. Also, in [10], the activity change, negative = inhibition stood at 0%.
In the case of `COc1cc2c(NC3CCN(C(C)C)CC3)nc(N3CCCCCC3)nc2cc1OCCCN1CCCC1`, in test [2], the Potency was 30.8 µM (active).
